Hits are enriched below; roughly 0.5% of the tested compounds scored in any of these assays.
E coli growth-1 – bacterial growth inhibition, counter-screen for AddAB inhibitors. AID 449728. inhibition, % at 11.9 µM. E. coli V3065 growth, OD600 absorbance, 18 h. actives 0.27% (n = 330,000);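 active = inhibition above the campaign's mean inhibition across all tested compounds plus 3 SD, cut at about 9.9% in these data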;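 also: uninfected addAB+ strain grown without phage in ampicillin broth; 0% = DMSO wells and 100% = ciprofloxacin 0.95 µg/ml wells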
E coli growth-2 – blocks Escherichia coli growth | AID 1053175 | actives 0.21% (n = 330,000) | OD600, 23 h; stronger effect = lower value | OD600 absorbance (no concentration beside the values);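 active = OD600 absorbance below the run mean of sample wells minus 3.6 SD, in any replicate, cut at about 0.56 in these data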
Tat export inh – E. coli Tat transport inhibition; E. coli MC4100 TorA-mCherry Tat export, fluorescence; inhibition, % at 10 µM; actives 0.036% (n = 340,000); AID 488895;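 active = mean replicate inhibition at least 50% and at least half of replicates individually reaching 50%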;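 also: exported cargo escapes ClpAP degradation while cytoplasmic cargo is degraded and loses fluorescence; 0% = median of neutral control wells and 100% = median of NaSCN control wells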
AddAB inh – less growth of phage-infected E. coli with AddAB. E. coli expressing H. pylori AddAB, absorbance growth. inhibition, % at 11.9 µM. actives 0.29% (n = 330,000); in the data active = inhibition above about 12%;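 also: 0% = vehicle wells of infected cells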
phage Ecoli inh – E. coli growth loss with phage present; growth absorbance; actives 0.26% (n = 360,000); inhibition, % at 11.9 µM; in the data active = inhibition above about 11%
AddAB conf – confirmation screen: growth loss of phage-infected E. coli expressing H. pylori AddAB | shares compounds with AddAB inh | inhibition, % at 11.9 µM | E. coli V3065 expressing H. pylori AddAB, T4 phage, OD; T4 phage with gene 2 nonsense mutations | actives 64% (n = 880);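 active = mean inhibition above a set limit taken from the earlier primary screen, cut at about 13% in these data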;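 also: higher means less bacterial growth since AddAB block lets phage replicate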
RecBCD counter – counter-screen: growth loss of RecBCD+ E. coli with mutant T4 phage; shares compounds with AddAB inh; E. coli V66 + mutant T4 phage, OD growth; inhibition, % at 11.9 µM; actives 73% (n = 880);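 active = mean inhibition above the mean of solvent-only control wells plus 3 SD, cut at about 4% in these data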;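 also: optical density read after an 18 h incubation at 37 °C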
Bact viability – reduces bacterial viability, AddAB inhibitor counter-screen; AID 488956; absorbance (AddAB counterscreen); shares compounds with AddAB inh; inhibition, % at 11.9 µM; actives 35% (n = 880); in the data active = inhibition above about 25%
RecBCD conf – confirmation: growth loss of phage-infected RecBCD+ E. coli (RecBCD inhibitor screen); AID 651982; E. coli V66 + T4 2- phage, growth OD; actives 45% (n = 890); inhibition, % at 11.9 µM; shares compounds with phage Ecoli inh;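 active = mean inhibition over triplicates exceeding the hit threshold derived in the original primary screen, cut at about 11% in these data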
Ecoli viability – counter-screen for RecBCD inhibitors: inhibitors of bacterial viability. E. coli viability, absorbance (OD) growth. actives 29% (n = 890). inhibition, % at 11.9 µM. shares compounds with phage Ecoli inh. AID 651983; in the data active = inhibition above about 20%;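 also: E. coli strain V66 grown with compound alone and no phage infection; 0% = bacteria with DMSO vehicle only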
AddAB counter – growth loss of phage-infected AddAB E. coli, RecBCD counter-screen. shares compounds with phage Ecoli inh. E. coli expressing H. pylori AddAB + T4 phage, OD growth; gene 2 mutant T4, recBCD-deleted host. inhibition, % at 11.9 µM. actives 45% (n = 890). AID 651984;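 active = mean inhibition above the solvent-only control wells' mean plus 3 SD, cut at about 22% in these data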;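 also: higher means less bacterial growth from phage killing when AddAB is blocked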
* hit, by the source's call; ? = inconclusive; nt = not tested or not shown.

SMILES | E coli growth-1 | E coli growth-2 | Tat export inh | AddAB inh | phage Ecoli inh | AddAB conf | RecBCD counter | Bact viability | RecBCD conf | Ecoli viability | AddAB counter
Cc1c(C(=O)NNC(=O)c2ccccc2O)oc2ccc(Br)cc12 | 19* | 0.71 | -1 | 21* | 13* | 17* | 17* | 15 | 8 | 10 | 10
Cc1ccc2c(c1)C1C(CO2)C(c2ccccc2)[C@]2(C)C(=O)Nc3cc(F)c(F)cc3C(=O)N12 (stereo not given in full) | nt | 0.71 | nt | nt | nt | nt | nt | nt | nt | nt | nt
CCCNC(=O)c1cn(CC)c2cc(N3CCN(C)CC3)c(F)cc2c1=O | 100* | 0.049* | 81* | 98* | 100* | 102* | 101* | 101* | 103* | 104* | 103*
CC(=O)NC(c1cc(Cl)c2cccnc2c1O)C(C)C (stereo not given) | -1 | 0.67 | 0 | 4 | 8 | nt | nt | nt | nt | nt | nt
COc1c(F)c(F)cc2c(=O)c(C(=O)O)cn(C3CC3)c12 | 98* | 0.05* | 68* | 98* | 95* | 98* | 99* | 102* | 98* | 99* | 98*
CCC(=O)NC(C)c1cc(Cl)c2cccnc2c1O (stereo not given) | -4 | 0.69 | 0 | -4 | 7 | nt | nt | nt | nt | nt | nt
COc1cccc2c1OCCC2=NNC(=O)COc1ccc(C)cc1 | nt | 0.72 | nt | nt | nt | nt | nt | nt | nt | nt | nt
COC(=O)N/N=C/c1ccc([N+](=O)[O-])o1 | 79* | nt | 2 | 97* | 19* | 99* | 21* | 67* | 13* | 18 | 103*
O=C(NN=Cc1ccc(Cl)cc1Cl)C(=O)NC1CC1 | nt | 0.71 | nt | nt | nt | nt | nt | nt | nt | nt | nt
O=[N+]([O-])c1ccc(/C=[N+](\[O-])CCO)o1 | 99* | nt | 14 | 99* | 97* | 98* | 99* | 99* | 105* | 107* | 105*
CCOc1ccc(C(O)=C2C(=O)C(=O)N(CC3CCCO3)C2c2ccc(C)o2)cc1 (stereo not given) | nt | 0.7 | nt | nt | nt | nt | nt | nt | nt | nt | nt
COc1cc(Cc2cc(N)nc(N)n2)cc(OC)c1OC | 101* | 0.051* | -7 | 101* | 95* | 99* | 99* | 99* | 103* | 105* | 103*
Cc1ccc(C(=O)NC2CCCCN(C)C2=O)cc1 (stereo not given) | nt | nt | nt | nt | 2 | nt | nt | nt | nt | nt | nt
Cc1cccc(NC(=O)c2ccc([N+](=O)[O-])o2)n1 | 38* | 0.53* | -24 | 30* | 16* | 100* | 13* | 40* | 7 | 10 | 61*
CCOc1ccc2oc(C(=O)O)c(C)c2c1 | 2 | 0.71 | -8 | 1 | 2 | nt | nt | nt | nt | nt | nt
CCCNC(=O)c1ccc2c(=O)c(O)c(-c3ccc(C)cc3)[nH]c2c1 | 25* | nt | -12 | 23* | 21* | 20* | 16* | 16 | 8 | 11 | 23*
C=C[C@@]1(C)CC(=O)[C@]2(O)[C@@]3(C)C(O)CCC(C)(C)C3C(O)C(OC(C)=O)[C@@]2(C)O1 (stereo not given in full) | nt | 0.69 | nt | nt | nt | nt | nt | nt | nt | nt | nt
CN(C)c1ccc(O)c2c1CC1CC3[C@@H](N(C)C)C(=O)C(C(N)=O)C(=O)[C@]3(O)C(=O)C1C2=O (stereo not given in full) | 102* | nt | 145* | 98* | 101* | 100* | 100* | 102* | 100* | 101* | 98*
O=[N+]([O-])c1ccc(-c2ccn[nH]2)o1 | 100* | 0.062* | ? | 100* | 98* | 102* | 100* | 101* | 105* | 106* | 106*
NC(=O)NN=Cc1ccc(-c2ccc([N+](=O)[O-])cc2)o1 | nt | 0.67 | nt | nt | nt | nt | nt | nt | nt | nt | nt
COC(=O)CC=CC(C)C(C=NOC(C)c1cn(C(CO)Cc2ccccc2)nn1)NS(=O)(=O)c1ccc(C)cc1 (stereo not given) | nt | 0.68 | nt | nt | nt | nt | nt | nt | nt | nt | nt
CN(C)c1ccc(NC(=O)C=Cc2ccccc2Cl)cc1 | nt | 0.69 | nt | nt | nt | nt | nt | nt | nt | nt | nt
O=C1c2cccc3c([N+](=O)[O-])ccc(c23)C(=O)N1c1ccccn1 | -2 | 0.67 | -12 | 1 | 3 | nt | nt | nt | nt | nt | nt
COc1ccc(-c2cc(N3CCCC3)n3ncnc3n2)cc1 | 20* | 0.65 | -8 | 17* | 14* | 21* | 14* | 15 | 9 | 12 | 18
COc1ccc(C2CC(=O)C=C(c3cccc(Cl)c3)C2)cc1 (stereo not given) | nt | 0.66 | nt | nt | nt | nt | nt | nt | nt | nt | nt
SMILES | E coli growth-1 | E coli growth-2 | Tat export inh | AddAB inh | phage Ecoli inh | AddAB conf | RecBCD counter | Bact viability | RecBCD conf | Ecoli viability | AddAB counter
O=C1C2CCCN2C(c2ccc(F)c(F)c2)N1c1cccc(Cl)c1 (stereo not given) | 1 | 0.72 | -7 | 2 | 0 | nt | nt | nt | nt | nt | nt
Nc1[nH]c(=O)ncc1F | 19* | 0.68 | 0 | 28* | 29* | 45* | 20* | 44* | 32* | 24* | 52*
Oc1ccccc1C(Nc1nccs1)c1ccc2cccnc2c1O (stereo not given) | 17* | 0.69 | 6 | 13* | 12* | 9 | 12* | 10 | 8 | 10 | 9
COc1ccc(CCNC(=O)C2CCN(S(=O)(=O)c3ccc(SC)cc3)CC2)cc1 | -3 | 0.71 | 9 | 4 | 17* | nt | nt | nt | -1 | -2 | -4
CC(C)C(CCNC1CCN(C)CC1)c1ccc(Cl)cc1 (stereo not given) | -2 | 0.63 | -21 | 2 | 3 | nt | nt | nt | nt | nt | nt
Cc1cc2ncn(N=Cc3ccc([N+](=O)[O-])o3)c2cc1C | nt | 0.57 | nt | nt | nt | nt | nt | nt | nt | nt | nt
O=C(/C=C1\NC2(CCCC2)Cc2ccccc21)C(=O)N/N=C/c1ccccc1O | 13* | nt | 1 | 16* | 25* | 30* | 25* | 22 | 19* | 22* | 25*
CO[C@@]1(NC(=O)C2SC(=C(C(N)=O)C(=O)O)S2)C(=O)N2C(C(=O)O)=C(CSc3nnnn3C)CS[C@@H]21 (stereo not given in full) | 97* | nt | -79 | 97* | 100* | 101* | 101* | 101* | 103* | 105* | 103*
CC1CN(C(C)CO)C(=O)c2cccc(NC(=O)CCCCCC(=O)Nc3ccccc3N)c2OC1CN(C)C (stereo not given) | nt | 0.72 | nt | nt | nt | nt | nt | nt | nt | nt | nt
COc1ccc(-c2nc3ccccn3c2C=O)cc1 | 1 | 0.63 | 11 | 3 | 2 | nt | nt | nt | nt | nt | nt
COc1ccc(C)cc1C1=CC(=O)CC(c2ccc(F)cc2)C1 (stereo not given) | nt | 0.71 | nt | nt | nt | nt | nt | nt | nt | nt | nt

High-throughput results from PubChem.
